# Assay outcomes from PubChem.
# Tau fibril ThT = blocks human tau fibril formation measured by thioflavin T; recombinant tau K18 P301L, heparin-induced fibrillization, ThT fluorescence; Potency, µM (doses to about 57.4 µM), most hits filed as inhibitors; actives 2.1% (n = 270,000); note: nearly all actives have a fitted effect of over 55% in size
# Target sequence (P10636 561-689 P618L limits assumed): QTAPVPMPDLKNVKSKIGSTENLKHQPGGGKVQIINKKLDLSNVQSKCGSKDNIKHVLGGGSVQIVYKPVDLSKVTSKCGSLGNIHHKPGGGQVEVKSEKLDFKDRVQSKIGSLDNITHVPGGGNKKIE
#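 Fibril formation assay: tau K18 P301L at 15 uM with trace Alexa 594 label, heparin inducer 20 uM, pH 7 sodium acetate buffer, 37 C for 6 hr; endpoint ThT signal.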
# ALDH1A1 block = blocks purified human ALDH1A1 activity | P00352 | Purified ALDH1A1, NADH fluorescence, propionaldehyde substrate | Potency, µM (doses to about 75.3 µM), usual class: inhibitors | actives 7.3% (n = 220,000) | AID 1030; active = well fitted inhibition curve with a large enough effect, not every such curve was filed as active; inconclusive = small, poorly fitted or top-dose-only effect, or another doubt; inactive = no such curve, though single readings can be large or run the other way
# NPSR antag = neuropeptide S receptor (human) antagonism, cAMP. Q6W5P4. CHO-NPSR cells, cAMP TR-FRET, antagonist mode. Potency, µM (doses to about 38.3 µM), actives largely listed as inhibitors. actives 1% (n = 220,000). AID 1461; note: nearly all actives have a fitted effect of over 50% in size
# Target sequence (Q6W5P4 whole entry, looked up): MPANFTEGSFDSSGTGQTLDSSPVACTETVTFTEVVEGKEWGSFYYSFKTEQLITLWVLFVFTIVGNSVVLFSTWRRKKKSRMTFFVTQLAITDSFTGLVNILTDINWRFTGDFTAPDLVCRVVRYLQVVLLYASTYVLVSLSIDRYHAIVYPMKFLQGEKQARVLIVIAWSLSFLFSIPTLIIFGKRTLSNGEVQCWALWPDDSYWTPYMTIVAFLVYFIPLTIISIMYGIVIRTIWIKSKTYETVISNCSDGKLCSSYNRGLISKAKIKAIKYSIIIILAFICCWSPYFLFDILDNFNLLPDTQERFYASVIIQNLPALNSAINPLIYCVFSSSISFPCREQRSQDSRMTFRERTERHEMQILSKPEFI
# Tau fluor cs = counter-screen for tau fibril formation inhibitors | tau K18 P301L Alexa594 fluorescence, heparin fibrillization | Potency, µM (highest dose often 57.7 µM) | actives 0.93% (n = 280,000); note: nearly all actives have a fitted effect of over 55% in size
#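 Human tau K18 P301L (15 uM unlabeled, 0.24 uM Alexa 594-labeled) in 100 mM sodium acetate pH 7 with 20 uM heparin, 6 hr at 37 C. ThT 30 uM added, 1 hr ambient; Alexa 594 FP and total fluorescence read at 555/632 nm.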
# HPGD block = inhibitors of human 15-hydroxyprostaglandin dehydrogenase (HPGD); Potency, µM, actives largely listed as inhibitors; AID 894; actives 4.3% (n = 150,000); P15428; purified HPGD, NADH fluorescence kinetic, PGE2 substrate; active = well fitted inhibition curve with a large enough effect, not every such curve was filed as active; inconclusive = small, poorly fitted or top-dose-only effect, or another doubt; inactive = no such curve, though single readings can be large or run the other way
#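 NADH formation kinetics: reaction with 30 uM PGE2 and 1 mM NAD+ (final), 20 nM enzyme, Tris-HCl pH 8 with Tween 20, after 15 min compound preincubation at room temperature. Fluorescence change, last versus first of five reads.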
# Tau fibril FP = tau fibrillization inhibition (FP); K18 P301L tau heparin fibrillization, Alexa594 FP, 6 h; AID 1468; P10636; actives 0.39% (n = 280,000); Potency, µM (titrated, usually from 57.7 µM), usual class: inhibitors; note: nearly all actives have a fitted effect of over 55% in size
#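 Recombinant K18 P301L […], labeled with Alexa 594 at 0.24 uM over 15 uM unlabeled; heparin inducer 20 uM final; 37 C, 6 hr; FP endpoint.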
# A number is an active result; – = inactive; ? = inconclusive; · = no result shown; [ ] = another dose, or the depositor's remark. Most compounds without a hit are left out; they make up all but 9.5% or so of the library. Unless noted, calls come from the whole dose curve; as a rule, active = well fitted curve in the direction sought with a large enough effect; inconclusive = small, poorly fitted or top-dose-only effect, or another doubt; inactive = no such curve, though single readings can be large; an effect the other way counts as inactive or inconclusive.
SMILES,Tau fibril ThT,ALDH1A1 block,NPSR antag,Tau fluor cs,HPGD block,Tau fibril FP
CCOC(=O)N1CCN(c2ccc3nnnn3n2)CC1,–,–,?,–,–,–
CC1(C)CC(=O)c2c(oc3c(Cl)cc(NS(=O)(=O)c4ccc(Br)cc4)cc23)C1,–,·,·,–,·,–
CC(C)c1ccc(NC(=O)C(C)N(c2ccccc2)S(C)(=O)=O)cc1 (centres undefined),–,·,·,–,·,–
O=C(CCC1CCCC1)Nc1nnc(-c2ccc3c(c2)OCO3)s1,–,?,–,–,?,–
O=C(CNC(=S)N(Cc1ccccc1F)C1CCCCC1)NCCN1CCOCC1,–,1.9µM,–,–,·,–
Cc1cc(Cl)ccc1Nc1sc(C(=O)c2cc3cc(Cl)ccc3o2)c(N)c1C#N,·,–[13.5 µM],·,·,–,·
O=C1c2ccccc2-c2n[nH]c3cccc1c23,?,3.2µM,–,?,–,–
Cc1ccccc1CSCc1nc(N)nc(Nc2ccccc2C)n1,–,?,?,–,·,–
Brc1cc(Br)c2ncnc(N3CCCCC3)c2c1,?,–,7.9µM,–,–,–
COc1cc(/C=N/NC(=S)NC2CC3C=CC2C3)cc(OC)c1OC (centres undefined),?,2.5µM,?,?,·,–
CCN1C(=O)C(CC(=O)Nc2ccc(OC)cc2)N(CCc2ccccc2F)C1=S (centres undefined),–,·,–,?,·,?
Cn1ccc2cc(S(=O)(=O)N3CCN(C(=O)Nc4ccccc4F)CC3)ccc21,–,·,·,–,·,–
Cc1c(C=N)c(O)n(C)c(=O)c1C#N,·,·,–,–,·,–
COc1ccc(C2=CC3=C(Br)C(=O)C(C)(OC(=O)c4ccc(Cl)nc4)C(=O)C3=CO2)cc1 (centres undefined),28µM,?,–,?,?,?
O=C(COc1ccc2c(C(F)(F)F)cc(=O)oc2c1)NCc1cccs1,–,?,–,–,?,–
O=C(NN=C1CCCC1)c1[nH]c2ccc(Br)cc2c1-c1ccccc1,?,18µM,?,–,·,–
Cc1ccc(CN(Cc2ccco2)S(=O)(=O)c2ccc(S(=O)(=O)NCC3CCCO3)cc2)cc1 (centres undefined),–,–,–,–,–,–
CN(C)/C=C1\NC(=S)N(c2ccc(Cl)cc2)C1=O,?,20µM,–,–,·,–
C[C@]12CCC(=O)C=C1CCC1C2C(=O)C[C@]2(C)C1CC[C@]2(O)C(=O)CO (some centres undefined),–,–,·,–,–,–
COc1cccc(C(=O)COc2ccc3c(C)c(Cc4ccccc4)c(=O)oc3c2)c1,–,0.631µM,–,–,–,–
CC(=O)NNc1nc2ccccc2s1,–,–,–,–,–,–
COc1ccc(-c2cc3nccc(-c4cc(Cl)c(C)cc4O)n3n2)cc1,–,·,·,–,·,?
Cc1[nH]c2ccccc2c1C1(O)C(=O)N(Cc2ccc3c(c2)OCO3)c2ccccc21 (centres undefined),?,0.71µM,–,–,–,–
O=c1[nH]c(SCc2cccc(F)c2)nc2c1CCCC2,–,–,–,–,7.1µM,–
O=C(/C=C/c1ccccc1)N1CCN(Cc2nc3ccccc3c(=O)[nH]2)CC1,–,?,–,–,32µM,–
SMILES,Tau fibril ThT,ALDH1A1 block,NPSR antag,Tau fluor cs,HPGD block,Tau fibril FP
CN(C)S(=O)(=O)c1cc(NC(=O)CN2CCN(c3ccc(O)cc3)CC2)ccc1Cl,?,12.6µM,–,–,·,–
COc1ccccc1NC(CC(=O)c1ccccc1)C(=O)OCC(=O)c1ccc(C)c(C)c1 (centres undefined),–,7.08µM,–,–,–,–
CN1CCc2c(sc(/N=C/c3ccco3)c2C(N)=O)C1,?,?,–,–,·,?
Cc1ccc(NC(=O)CCC(=O)N2CCSc3ccccc32)cc1,–,·,·,–,·,–
Cc1ccccc1OCc1nnc(SCC(=O)Nc2ccc3c(c2)oc2ccccc23)n1C,?,14µM,?,–,?,–
COc1ccc(N2C(=O)CSC23C(=O)N(Cc2ccc(C)cc2)c2ccccc23)cc1Cl (centres undefined),–,·,·,–,·,–
N#Cc1cc2c(nc1SCC(=O)N1CCCCC1)CCCCC2,–,22.4µM,?,–,25.1µM,–
CC(C)OC(=O)[C@@H]1CC[C@H](C)[C@@H](CCCC=O)O1,–,–,·,–,–,–
COc1ccc(S(=O)(=O)Nc2nnc(C)s2)cc1,–,?,–,–,32µM,–
Cc1ccc(C(=O)CC(=O)c2ccc(C(C)(C)C)cc2)cc1,?,–,–,–,·,?
CCOc1ccc(NC(=O)c2c(NCc3cccs3)sc3c2CCCCC3)cc1,?,·,·,?,·,–
CC(=O)c1cccc(NC(=O)N2CCCC2C(=O)Nc2c(C)cccc2C)c1 (centres undefined),–,25.1µM,–,–,–,–
